Screens deposited in PubChem by National Center for Advancing Translational Sciences (NCATS).
An excerpt weighted towards active compounds, which were near 19% of everything screened.
SW480 rerep: induces DNA re-replication in SW480 colon adenocarcinoma cells; Potency, µM (top dose mostly 46.1 µM), inactives show at the highest dose re-replication activation, most hits filed as activators; hit rate 1.8% among 340,000; SW480 DNA re-replication, Hoechst DNA content imaging, 48 h; AID 624297; further: potency means the concentration at half of the fitted maximal effect; % of control where 0% means no effect; nearly all actives have a fitted effect of over 55% in size
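Image-based read-out: total Hoechst fluorescence of nuclei (405 nm excitation, 500-530 nm emission), with hits raising the fraction of high-intensity nuclei. SW480 colon cells incubated 48 hr with compounds at 37 C.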
MCF10A rerep: inducers of DNA re-replication in MCF 10A breast cells. MCF 10A DNA re-replication, Hoechst nuclear intensity, 48 h. AID 624296. Potency, µM (series often up to 46.1 µM), for the others: at the highest dose activity, positive = re-replication, usual class: activators. hit rate 2.9% among 350,000; further: potency means the concentration at half of the fitted maximal effect; % of control where 0% means no effect; nearly all actives have a fitted effect of over 50% in size
TDP1 cell noCPT: qHTS for Inhibitors of human tyrosyl-DNA phosphodiesterase 1 (TDP1): qHTS in cells in absence of CPT | DT40 Tdp1-/- hTDP1 cells, no CPT, ATP luminescence, 48 h | Potency, µM (series often up to 46.2 µM), for the others: at the top dose activity change, negative = growth inhibition, actives largely listed as inhibitors | hit rate 15% among 420,000 | AID 686978, 2013; further: potency means the concentration at half of the fitted maximal effect; on the % scale 0 is the no-effect control and ±100 the full control effect; nearly all actives have a fitted effect of over 55% in size
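Readout: luminescence from CellTiter-Glo after 30 min in the dark at RT. Cells: DT40 Tdp1-/- with stable hTDP1, 400/well. Exposure: compounds alone, ≥48 hr, 37 °C.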
TDP1 cell CPT: growth inhibition of DT40 Tdp1-/-;hTDP1 cells with camptothecin (screen for TDP1 inhibitors) | chicken DT40 Tdp1-/-;hTDP1 cells + 20 nM CPT, ATP luminescence, 48 h | Potency, µM (series often up to 46.2 µM), for inactives: at the highest dose activity change, negative = growth inhibition, usual class: inhibitors | hit rate 12% among 420,000 | AID 686979; further: potency means the concentration at half of the fitted maximal effect; on the % scale 0 is the no-effect control and ±100 the full control effect; nearly all actives have a fitted effect of over 55% in size
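Chicken DT40 Tdp1-/- cells stably complemented with human TDP1 were seeded at 400 cells/well in medium containing 20 nM camptothecin, exposed to pin-transferred compounds, and grown at 37 °C for at least 48 hr. Viability was read as ATP luminescence.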
IL-1B inflam inh: blocks inflammasome-driven IL-1 beta release. THP-1 LPS/ATP IL-1B secretion, AlphaLISA, 16 h; hits give low values. activity change, % at 57.5 µM. hit rate 4.7% among 360,000. AID 743279; in the data active means activity change below about -50%; inconclusive means mostly about -30% to -49%; further: on the % scale 0 is the no-effect control and ±100 the full control effect
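THP-1 cells pretreated 1 hr with compounds (up to 57.5 uM final), then stimulated with LPS (250 ng/mL final) plus ATP (1.25 mM final); secreted IL-1B measured by AlphaLISA after 16 hr, decreased signal indicating inhibition.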
BCR signal inh: blocks chronic active B-cell receptor signaling. ABC-DLBCL IkBa-CBG/CBR reporter, luminescence ratio, 4 h. hit rate 0.05% among 340,000. Potency, µM (titrated, usually from 46.1 µM), without a hit: at the top dose activity change, negative = inhibition, actives largely listed as inhibitors; active means well fitted inhibition curve with a large enough effect in the signal ratio, with a control signal flat, not every such curve was filed as active; inconclusive means small, poorly fitted or top-dose-only effect, or effect the other way, or a change in a side signal; the % refers to the signal ratio;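 further: potency means the concentration at half of the fitted maximal effect; plate controls were basal doxycycline-induced cells for no effect and cells given 10 µM MG132 for full effect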
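Doxycycline induced both beetle luciferases in TMD8 lymphoma cells; IKK-driven degradation limits the IkappaBalpha-fused green signal, while red luminescence normalises for cell number and nonspecific effects. Compounds tested up to 46 uM, 4 hrs.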
* hit, by the source's call. Unless noted, the call rests on the fitted dose curve; in most records, active means well fitted curve in the direction sought with a large enough effect; inconclusive means small, poorly fitted or top-dose-only effect, or another doubt; inactive means no such curve, though single readings can be large; an effect the other way counts as inactive or inconclusive.

For CCOc1[nH]c(/N=C/c2ccco2)c(C#N)c1C#N the results were SW480 rerep 2%, MCF10A rerep -3%, TDP1 cell noCPT inconclusive, TDP1 cell CPT 21µM*, IL-1B inflam inh 3 and BCR signal inh 5%.
N#CCCN(CCN1CCCC1)S(=O)(=O)c1ccc(-c2ccc([N+](=O)[O-])cc2)cc1 was read as SW480 rerep 3%, MCF10A rerep 2%, TDP1 cell noCPT 5%, TDP1 cell CPT 0%, IL-1B inflam inh 26 and BCR signal inh -13%.
Screening Cc1cccc(N2CCN(C(=O)c3ccc4nc(-c5ccco5)c(-c5ccco5)nc4c3)CC2C)c1 (configuration not stated) returned SW480 rerep inconclusive, MCF10A rerep 12µM*, TDP1 cell noCPT 18µM*, TDP1 cell CPT 18µM*, IL-1B inflam inh inconclusive and BCR signal inh inconclusive.
Screening Cc1c(Cl)ccc2c(C(=O)NCCCn3nccc3C)cc(-c3ccccn3)nc12 returned SW480 rerep 20%, MCF10A rerep inconclusive, TDP1 cell noCPT inconclusive, TDP1 cell CPT 21µM*, IL-1B inflam inh -3 and BCR signal inh 9%.
CC1=CC(=O)Nc2ncccc2O1 was read as TDP1 cell noCPT inconclusive, TDP1 cell CPT inconclusive and IL-1B inflam inh 10.
COc1ccc(-c2nc(C#N)c(N3CCCCCC3)o2)cc1 was read as SW480 rerep -21%, MCF10A rerep 14%, TDP1 cell noCPT 18µM*, TDP1 cell CPT 18µM*, IL-1B inflam inh -63* and BCR signal inh inconclusive.
`COc1cc(/C=N/NC(=O)c2ccc(CSc3nc4ccccc4[nH]3)cc2)cc(OC)c1OC` gave SW480 rerep inconclusive, MCF10A rerep inconclusive, TDP1 cell noCPT 13µM*, TDP1 cell CPT 18µM*, IL-1B inflam inh 6 and BCR signal inh -15%.
For NS(=O)(=O)c1cccc(NC(=O)CSc2n[nH]c(-c3ccccc3Br)n2)c1 the results were SW480 rerep -16%, MCF10A rerep 4%, TDP1 cell noCPT -10%, TDP1 cell CPT -24% and IL-1B inflam inh 5.
`COc1ccc(-c2noc(CCCC(=O)NCc3ccco3)n2)cc1OC` gave SW480 rerep -4%, MCF10A rerep -9%, TDP1 cell noCPT inconclusive, TDP1 cell CPT -1%, IL-1B inflam inh 5 and BCR signal inh inconclusive.
`CC(C)N1CN(c2ccccc2)C(=S)N(c2ccccc2)C1` gave SW480 rerep inconclusive, MCF10A rerep -12%, TDP1 cell noCPT 23µM*, TDP1 cell CPT inconclusive, IL-1B inflam inh 11 and BCR signal inh 7%.
Screening CCOC(=O)c1c(C)[nH]c(C(=O)CSc2ccccc2)c1C returned SW480 rerep -3%, MCF10A rerep 0%, TDP1 cell noCPT inconclusive, TDP1 cell CPT -21%, IL-1B inflam inh -17 and BCR signal inh inconclusive.
COc1cccc(NC(=O)C(=O)NCCC2CCCCN2S(=O)(=O)c2cccs2)c1 (configuration not stated) was read as SW480 rerep 7%, MCF10A rerep 10%, TDP1 cell noCPT 16µM*, TDP1 cell CPT inconclusive, IL-1B inflam inh -9 and BCR signal inh inconclusive.
CCn1c(=O)c2cc(C(=O)NCCCOC)sc2c2ccccc21 was read as SW480 rerep inconclusive, MCF10A rerep 98%, TDP1 cell noCPT 10µM*, TDP1 cell CPT 18µM*, IL-1B inflam inh -50* and BCR signal inh -13%.
`CCC1=Nc2cc(C(=O)NCc3ccco3)ccc2Sc2ccc(C)cc21` gave SW480 rerep 1µM*, MCF10A rerep 1.5µM*, TDP1 cell noCPT 1.3µM*, TDP1 cell CPT 1.5µM*, IL-1B inflam inh 3 and BCR signal inh inconclusive.
